# Screening data (PubChem BioAssay)
# PrPC TRFRET = inhibitors of human cell surface prion protein PrPC, primary screen, cell-based, TR-FRET. hit rate 0.43% among 370,000. Major prion protein (Homo sapiens), P04156. inhibition, % at 13.8 µM. TR-FRET read-out; in the data active = inhibition above about 24%; also: 0% = median of the test wells and 100% = reference compound wells
# Mtb hypoxia inh = PubChem AID 1159583 | M. tuberculosis hypoxia-regulated fluorescent reporter, fluorescence | hit rate 0.1% among 300,000 | fluorescence inhibition, % (concentration not given with the values); in the data active = fluorescence inhibition mostly above about 23%, no sharp cut-off; inactive = mostly below about 17%
# PrP UTR inh = inhibition of PrP 5' UTR reporter expression; AID 488862, 2010; hit rate 0.35% among 340,000; cell-based PrP 5' UTR mRNA reporter, plate reader; inhibition, % (no concentration beside the values); in the data active = inhibition above about 52%; also: 0 = median of the neutral control wells
# MazF activator = activators of E. coli MazEF toxin-antitoxin RNase, primary screen, biochemical, fluorescence, uHTS | FAM/BHQ RNA-DNA oligo cleavage fluorescence, 5 h | activation, % at 20 µM | Endoribonuclease toxin MazF (Escherichia coli (strain K12)), P0AE70 | hit rate 0.32% among 350,000; in the data active = activation above about 50%
# Target sequence (P0AE70 whole entry, looked up): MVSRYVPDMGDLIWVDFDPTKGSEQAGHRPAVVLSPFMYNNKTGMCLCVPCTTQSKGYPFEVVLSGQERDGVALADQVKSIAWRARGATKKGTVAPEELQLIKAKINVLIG
# 3CLpro inhibitor = SARS-CoV 3CLpro protease inhibitors, primary screen, biochemical, quenched FRET; Replicase polyprotein 1ab (Severe acute respiratory syndrome coronavirus), P0C6X7; recombinant SARS-CoV 3CLpro, quenched FRET peptide cleavage; inhibition, % at 6 µM; hit rate 0.14% among 290,000; AID 1706, 2009; in the data active = inhibition above about 12%
# DUSP3 inh = VHR1 phosphatase inhibitors, primary screen, biochemical, absorbance, uHTS. Dual specificity protein phosphatase 3 (Homo sapiens), P51452. recombinant VHR phosphatase, pNPP absorbance. inhibition, % at 13.3 µM. hit rate 0.52% among 290,000. AID 1654, 2009; in the data active = inhibition above about 50%
# Target sequence (P51452 whole entry, looked up): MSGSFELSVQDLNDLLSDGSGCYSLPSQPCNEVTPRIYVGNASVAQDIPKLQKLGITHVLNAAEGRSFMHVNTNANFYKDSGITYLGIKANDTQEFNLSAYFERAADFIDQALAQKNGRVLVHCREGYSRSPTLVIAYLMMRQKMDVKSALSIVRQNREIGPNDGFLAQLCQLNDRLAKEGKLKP
# Active calls of the source: *; / = no result given. The list is not random: actives were taken first. Their share in the collection is about 1.5%.
SMILES,PrPC TRFRET,Mtb hypoxia inh,PrP UTR inh,MazF activator,3CLpro inhibitor,DUSP3 inh
COc1ccc(C)cc1S(=O)(=O)NCCN1CCOCC1,-7,7,2,6,-5,31
O=C1C2C3C=CC(C4CC34)C2C(=O)N1N=Cc1ccc([N+](=O)[O-])s1 (stereo unspecified),/,5,/,/,/,/
CC(C)(C)OC(=O)CC1CC=CCC(CC(=O)N(CCO)Cc2ccccc2)C(=O)NC(Cc2c[nH]c3ccccc23)COC1=O (stereo unspecified),/,-5,/,/,/,/
Cc1ccc(-c2n[nH]c(=O)c3ccccc23)cc1S(=O)(=O)NCCN1CCOCC1,-6,11,-28,2,6,13
Cc1ccc(C(=O)Nc2nnc(CC(=O)NN=Cc3ccc(O)c(O)c3)s2)cc1,/,10,/,/,/,/
O=C(Cn1ccc(NC(=O)OCc2ccccc2)nc1=O)NCc1ccc2c(c1)OCO2,3,1,-11,58*,/,/
CC1SC(c2ccc(Cl)cc2Cl)NC1=O (stereo unspecified),0,/,-5,6,0,57*
O=C(NCc1ccccc1Cl)/C(=C\c1cccnc1)NC(=O)c1ccccc1,-12,-6,-4,4,6,58*
CC(Oc1ccc(Cl)cc1Cl)C(=O)NCCCN1CCOCC1 (stereo unspecified),-7,0,2,-3,3,12
O=C(NC1CCCC1)C1CCN(C(=O)NCc2ccccc2)CC1,1,-1,-25,3,-2,54*
Cc1ccc(NC(=S)N2CCCCCC2)c(C)c1,-5,-3,-6,3,-3,53*
CC(=NNC(=O)CNC(=O)c1cccnc1)c1ccc([N+](=O)[O-])cc1,/,6,/,/,/,/
CC(C)C1NC(=O)c2cc([N+](=O)[O-])cc(I)c2NCCCC(C(=O)NC(CC(=O)O)C(N)=O)NC(=O)C(CO)NC1=O (stereo unspecified),/,6,/,/,/,/
CCOC(=O)c1c(S(=O)(=O)Nc2ccc(C)c(F)c2)c(C)n(C)c1C,-6,-4,6,8,2,35
COc1ccc(Br)cc1S(=O)(=O)NCCN1CCOCC1,5,12,-18,7,7,57*
COc1ccc(NC(=S)N(C(C)C)C2CCN(C(C)C)CC2)cc1Cl,/,/,/,/,-3,53*
O=C(NN=Cc1ccco1)c1ccc2nc[nH]c2c1,/,9,/,/,/,/
Cc1ccc2cc3c(N)c(C(=O)N4CCOCC4)sc3nc2c1,-35,5,-50,6,1,30
CCOc1cc(/C=C(\C#N)C(=O)Nc2cccc(C(=O)O)c2)ccc1OCc1ccc(Br)cc1,3,-9,-31,-28,5,53*
Cc1ccc2ccc(C3C(=O)c4ccccc4C3=O)nc2c1,1,8,-89,85*,8,/
COc1ccc(CC(=O)Nc2ccc(C(=O)O)cc2NC(=O)Cc2ccc(OC)cc2)cc1,-4,13,-6,3,0,57*
CC(C)(C)C1COC(=O)CCCCC=CCC(CC(=O)NCCO)C(=O)N1 (stereo unspecified),/,1,/,/,/,/
O=S(=O)(N=C(Sc1ccc(Cl)cc1)c1ccccc1)c1ccccc1,/,7,/,/,/,/
Cc1nc2ncccn2c1-c1csc(Nc2ccc(O)cc2)n1,-16,12,-5,8,-5,22
COc1ccc(/C=C(\NC(=O)c2cccs2)C(=O)NC(C)(C)C)cc1OC,-9,10,-4,6,0,53*
SMILES,PrPC TRFRET,Mtb hypoxia inh,PrP UTR inh,MazF activator,3CLpro inhibitor,DUSP3 inh
OC(CNCC1CCCCC1)COc1ccccc1 (stereo unspecified),6,5,-25,7,3,51*
Cc1c(NC(=S)NN=C/C=C/c2ccccc2)c(=O)n(-c2ccccc2)n1C,/,4,/,/,/,/
COC(=O)c1cc(Br)ccc1-c1ccc(/C=N/n2nnnc2N)o1,-2,/,-9,54*,-1,-2
Cc1cc(C)c(CSc2ncc(-c3ccc([N+](=O)[O-])cc3)[nH]2)c(C)c1,8,/,-9,76*,5,-1
CCCCN1CCC2C=CCC(C(=O)N3CCN(c4ccccc4)CC3)C2C1=O (stereo unspecified),/,21,/,/,/,/
O=C(/C=C/c1cn(CC(O)CN2CCCCC2)c2ccccc12)c1ccccc1 (stereo unspecified),-6,33*,-13,-16,0,20
CC[n+]1c(/C=C2\Sc3ccccc3N2C)ccc2cccc(C)c21,-21,/,10,106*,-20,7
Cc1ccc(NC(=O)c2ccc(NCc3ccco3)c([N+](=O)[O-])c2)cc1Cl,1,-4,-40,334*,-3,5
Cc1ccc(C(=O)NCc2ccco2)cc1,4,/,-13,4,2,26
CCC(C)n1c(NC(=O)c2ccccc2)c(C#N)c2nc3ccccc3nc21 (stereo unspecified),-1,/,-8,4,-3,58*
CSc1ccc(C2C(C(=O)c3ccco3)=C(O)C(=O)N2c2nnc(SC)s2)cc1 (stereo unspecified),3,/,-16,187*,3,17
COc1ccc(C2C3=C(CC(C)(C)CC3=O)Oc3ncn(Cc4ccccc4)c(=N)c32)cc1 (stereo unspecified),0,1,-14,-13,0,55*
COc1ccc(Nc2nc3ccc(C)cc3cc2C#N)c(OC)c1,1,15,-29,139*,-6,-6
COc1cc(/C=C/c2nc3ccccc3c(=O)[nH]2)cc(Cl)c1O,4,-17,-29,-23,-2,58*
Cc1cnc(C(=O)OCC(=O)Nc2cccc(C)c2C)cn1,5,-2,9,2,/,/
CC(=O)N/C(=N\c1nc(C)cc(C)n1)Nc1ccc2ccccc2c1,1,/,19,3,-3,54*
Nc1nc(-c2cccs2)c(CC(=O)O)s1,-9,2,-29,-2,-2,1
CN1C(=CC(=O)CSc2nnc(NCc3ccccc3)s2)C(C)(C)c2ccccc21,/,4,/,/,/,/
Cc1ccc(S(=O)(=O)c2nc(S(C)(=O)=O)sc2N2CCN(C)CC2)cc1,-1,-1,8,5,3,56*
COc1ccc(C(=O)NN=Cc2coc3ccc(C)cc3c2=O)cc1,/,3,/,/,/,/
COc1ccc(-c2sc3ccccc3c2-c2ccc(OCCN(C)C)cc2)cc1,-1,47*,-4,11,/,/
Cn1c(=O)c2c(ncn2CC(=O)Nc2nc(-c3ccccc3Cl)cs2)n(C)c1=O,2,-10,-15,74*,-2,25
CC(C)c1c(C(=O)NN=Cc2ccncc2)nnn1-c1nonc1N,/,2,/,/,/,/
O=C(Cn1ncc2c([nH]c3ccccc32)c1=O)Nc1cccnc1,8,0,-17,14,0,-32
COc1ccc(C)cc1S(=O)(=O)N1CCN(C(=O)c2ncoc2-c2ccc(C)cc2)CC1,0,0,-17,-1,4,0
O=C(COC(=O)c1cccnc1)Nc1ccccc1,-9,/,-31,4,-2,57*
CC1NC(=O)[C@@]2(C)C(c3ccccc3)C3COc4ccccc4C3N2C1=O (stereo partly specified),/,0,/,/,/,/
